# Bioassay records from PubChem.
# Most compounds without a hit are left out; they make up all but 0.4% or so of the library.
# GAA glycogen mod = inhibitors or activators of human alpha-glucosidase glycogen cleavage | recombinant GAA, glycogen substrate, Amplex Red glucose oxidase fluorescence | AID 2100 | Potency, µM (titrated, usually from 76.4 µM), for the others: top-dose activity change, negative = inhibition, most hits filed as inhibitors | hit rate 0.38% among 300,000;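 note: potency is the fitted concentration of half-maximal effect; 0% = full enzyme reaction and -100% = no-enzyme basal signal; the screen sought inhibitors and activators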
#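 Recombinant enzyme (4 nM final) with compounds titrated up to 77 uM and bovine liver glycogen (30 ug) in citrate pH 5.0, 0.01% Tween-20, 37 C 40 min. Released glucose detected by Amplex Red/glucose oxidase (Ex 573/Em 610); AC50 from Hill fits.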
# GAA inhib = blocks human lysosomal alpha-glucosidase; P10253; purified human GAA, 4-MU-alpha-glucoside fluorescence; Potency, µM (doses to about 76.9 µM), for inactives: at the highest dose activity change, negative = inhibition, usual class: inhibitors; hit rate 0.005% among 200,000; AID 1466;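 note: potency is the fitted concentration of half-maximal effect; plate controls were uninhibited enzyme wells for no effect and no-enzyme background for full effect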
#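 Human enzyme at 4 nM with 400 uM 4-methylumbelliferyl-alpha-D-pyranoside, citrate/phosphate buffer pH 5.0, 0.005% Tween-20, 20 min at room temperature. Compounds up to 77 uM. 4-MU fluorescence (Ex 365/Em 440) read after NaOH/glycine stop; AC50 from Hill fit.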
# GAA spleen mod = lysosomal alpha-glucosidase (human) modulation; P10253; human spleen homogenate, 4-MU-alpha-glucoside fluorescence; Potency, µM (highest dose often 79.9 µM), without a hit: at the highest dose activity change, negative = inhibition, hits mostly inhibitors; hit rate 0.006% among 240,000;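 note: potency is the fitted concentration of half-maximal effect; 0% = enzyme with vehicle and -100% = no enzyme basal signal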
#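 Compounds were titrated against alpha-glucosidase in spleen homogenate at pH 5.0, with 1 mM 4-methylumbelliferyl substrate for 40 min at 37 C. Reactions were quenched with pH 10 NaOH/glycine and fluorescence measured.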
# GLA spleen mod = alpha-galactosidase A (human) modulation; human spleen homogenate, 4MU-alpha-Gal fluorescence, 40 min; AID 2107; hit rate 0.008% among 240,000; Potency, µM (series often up to 80 µM), for the others: at the top dose activity change, negative = inhibition, usual class: inhibitors; P06280;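 note: potency is the fitted concentration of half-maximal effect; 0% = enzyme with vehicle and -100% = no enzyme basal signal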
#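 Inhibition or activation of alpha-galactosidase in human spleen homogenate is scored by 4-MU fluorescence after 40 min at 37C, pH 5.0, with 1 mM substrate. AC50s come from concentration-response fitted to the Hill equation.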
# GLA inh pH 4.5 = alpha-galactosidase A (human) inhibition, pH 4.5; P06280; 230,000 tested, under 10 active; purified enzyme, 4-MU-alpha-Gal fluorescence, pH 4.5; activity change, negative = inhibition, % at 105 µM; AID 1467;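 note: 0% = full activity with enzyme and -100% = basal without enzyme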
# Target sequence (P06280 whole entry, looked up): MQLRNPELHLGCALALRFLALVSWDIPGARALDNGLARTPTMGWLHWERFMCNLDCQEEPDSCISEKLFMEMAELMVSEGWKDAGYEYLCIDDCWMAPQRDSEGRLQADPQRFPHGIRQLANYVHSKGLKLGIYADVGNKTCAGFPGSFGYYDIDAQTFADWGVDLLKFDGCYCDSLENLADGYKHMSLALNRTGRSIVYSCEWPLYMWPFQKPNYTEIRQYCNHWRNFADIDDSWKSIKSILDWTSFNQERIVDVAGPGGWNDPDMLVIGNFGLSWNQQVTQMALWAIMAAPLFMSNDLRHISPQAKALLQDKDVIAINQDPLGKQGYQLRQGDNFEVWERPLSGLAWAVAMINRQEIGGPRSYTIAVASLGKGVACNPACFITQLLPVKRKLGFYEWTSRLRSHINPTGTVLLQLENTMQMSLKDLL
# * = called active by the depositor; u = inconclusive; x = not tested or not shown; [ ] = another dose, or the depositor's remark. Calls come from the whole dose curve; as a rule, active = well fitted curve in the direction sought with a large enough effect; inconclusive = small, poorly fitted or top-dose-only effect, or another doubt; inactive = no such curve, though single readings can be large; an effect the other way counts as inactive or inconclusive.
SMILES,GAA glycogen mod,GAA inhib,GAA spleen mod,GLA spleen mod,GLA inh pH 4.5
Cc1ccccc1C(=O)NN1C(=O)CSC1=S,u,-1.4%,3.5%,6.3%,-4.9
Cc1ccc2[nH]c(C)c(/C=N/Nc3nc4ccccc4s3)c2c1,15.7µM*,-1.5%,-13.3%,-4.3%,0.7
CN(C)c1nc(-c2cccnc2)nc2ccccc12,x,x,-6.4%,28.2µM*,x
COc1ccc(C(=O)CN2C(=O)c3ccccc3S2(=O)=O)cc1,-4.8%,x,0.2%,9.1%,-8.4
COc1cc(/C=N/NC(=S)NCCN2CCOCC2)ccc1O,25.1µM*,9.2%,-0.4%,12.2%,1.6
O=C(NC1CCCCC1)c1ccc(CSc2nc3ccncc3n2Cc2cccc(F)c2)cc1,-12.0%[76.3 µM],x,x,x,x
CN(Cc1cccs1)c1nc(-c2cccnc2)nc2ccccc12,-5.8%,-7.0%,7.6%,4.1%,1.2
Brc1ccc2nc(-c3cccs3)c(NCC3CCCO3)n2c1 (centres undefined),6.31µM*,4.3%,1.6%,8.9%,-7.8
C=CCOc1cccc(/C=C2\C(=O)N(Cc3ccc(C)cc3)C(C)=C2C(=O)OC)c1,6.0%,-7.7%,-13.4%,2.3%,-2.6
Cc1noc(/C=C/c2ccco2)c1S(=O)(=O)N1CCC(C(=O)Nc2ccc(F)cc2F)CC1,20.3%[76.3 µM],x,x,x,x
O=c1[nH][nH]c2cc(=O)n(-c3cccc(C(F)(F)F)c3)nc12,u,u,x,-0.5%,-1.5
Fc1ccccc1Nc1n[nH]c(=S)s1,15.7µM*,7.2%,6.0%,-2.5%,2.3
COc1ccc(C)cc1NCc1cccc(OC)c1OC,-27.4%,u,-7.0%,-8.1%,0.2
O=c1[nH]ncc(N/N=C\c2ccc(O)cc2O)c1Cl,2.49µM*,-10.0%,-10.8%,-0.5%,-12.7
CCN(CC)S(=O)(=O)c1cc([N+](=O)[O-])ccc1NNC(=O)Nc1ccccc1OC,22.2µM*,5.7%,-3.2%,-1.2%,-4.1
Nc1nonc1C(=O)N/N=C/c1ccc(-c2ccc(Cl)c(C(=O)O)c2)o1,-2.7%,-4.8%,-5.4%,-5.3%,-15.8
Oc1ccc(N2CCN(c3ncnc4sc5c(c34)CCC5)CC2)cc1,14µM*,-0.3%,-4.3%,16.7%,5.3
Cc1ccc(S(=O)(=O)Nc2nc(C)c(C(=O)NN)s2)cc1,31.6µM*,x,6.4%,7.7%,0.7
C/C(=N\Nc1nc2ccccc2[nH]1)c1cc2ccccc2o1,11.2µM*,5.6%,-3.3%,7.9%,2.2
CCOC(=O)Nc1sc(NS(=O)(=O)c2ccc(C)cc2)nc1C,28.2µM*,u,-2.2%,-8.2%,7.8
CCOC(=O)/C(=N/Nc1ccccc1)c1csc(Nc2ccccc2)n1,u,-9.1%,-7.7%,0.7%,-14.9
COc1cc(Cl)ccc1NC(=O)COc1ccccc1C(=O)N1CCN(c2ccc(O)cc2)CC1,17.6µM*,0.8%,0.1%,-1.9%,2.5
CC1CCCN(Cc2c(O)ccc3c(=O)c(-c4ccc(Cl)cc4)c(C(F)(F)F)oc23)C1 (centres undefined),7.0%[76.3 µM],x,x,x,x
CCCCN1C[C@H](O)[C@@H](O)[C@H](O)[C@H]1CO,2.51µM*,6.31µM*,1.58µM*,4.3%,x
CC(C)(C)n1nnnc1C(c1ccncc1)N1CCN(c2ccc(O)cc2)CC1 (centres undefined),17.6µM*,-0.6%,4.4%,5.7%,-1.6
SMILES,GAA glycogen mod,GAA inhib,GAA spleen mod,GLA spleen mod,GLA inh pH 4.5
O=C(N/N=C/c1ccc(O)cc1)c1cccc(N/N=C/c2ccc(O)cc2)c1,25.1µM*,-14.1%,-3.0%,-2.0%,-6.4
C/C(=N\Nc1nc2ccccc2[nH]1)c1ccc2c(c1)OCCO2,50.1µM*,-7.5%,1.2%,2.1%,-1.6
CCOC(=O)/C(=N\Nc1ccc(OC)cc1)c1csc(Nc2ccccc2)n1,25.1µM*,-2.9%,-5.8%,-0.3%,-0.2
Cc1ccc(C(=O)C(NC(=O)c2ccco2)Nc2sc3c(c2C(N)=O)CCCC3)cc1 (centres undefined),24.9µM*,-6.8%,-10.5%,-2.6%,-5.8
C=CC[n+]1c(-c2ccc(C)cc2)csc1Nc1ccc(NC(C)=O)cc1,0.2%,3.4%,-2.0%,-17.6%,3.1
Cc1ccc(-c2nnc(Nc3ccc(O)cc3)c3ccccc23)cc1S(=O)(=O)NC(C)(C)CO,8.91µM*,x,x,x,x
Cc1c(N/C=C(\Cl)C(=O)C(F)(F)F)c(=O)n(-c2ccccc2)n1C,31.6µM*,-6.4%,0.7%,3.2%,-1.9
Oc1ccc(Nc2nnc(-c3ccc(O)cc3)c3ccccc23)cc1,15.8µM*,0.6%,0.8%,2.1%,-1.5
O=C1CN(C(=O)c2ccc(S(=O)(=O)N3CCCCC3)cc2)C(c2ccc(F)cc2)c2cc(Br)ccc2N1 (centres undefined),-13.6%[76.3 µM],x,x,x,x
